Experimental data as given in PubChem BioAssay AID2018 (Sanford-Burnham Center for Chemical Genomics, 2009).
About 600 (50%) of roughly 1,200 compounds were called active. The set was probably picked from earlier hits. Some of the results follow. Measured potencies and affinities stand elsewhere. A number with no mark means an inactive call. Cut-off read from the data, not from the text of the source: active = inhibition above about 42%; inactive = the rest.

The compounds below were run against SUMO-conjugating enzyme UBC9 (Homo sapiens) (UniProt P63279) (assay: SUMOylation inhibitor hit validation, confirmation, SUMOylation inhibitor project, biochemical, AlphaScreen (AID 2018)). Conditions: AlphaScreen in vitro SUMOylation assay; at 35 µM; hits give high values.
Sequence of SUMO-conjugating enzyme UBC9 (Homo sapiens) (P63279 whole entry, looked up): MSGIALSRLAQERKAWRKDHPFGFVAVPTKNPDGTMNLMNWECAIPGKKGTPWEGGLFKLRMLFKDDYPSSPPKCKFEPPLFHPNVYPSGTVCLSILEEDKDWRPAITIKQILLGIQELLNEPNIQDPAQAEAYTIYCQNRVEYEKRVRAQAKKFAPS
In the case of `O=C(O)CC1OCC=C2CN3CCC45C6=CC(=O)C(=O)C([N+](=O)[O-])=C6NC4C1C2CC35` (centres undefined), the inhibition is reported as 102% (active). For `O=C(O)CCn1cc(C=C2C(=O)NC(=O)NC2=O)c(-c2ccc(Br)cc2)n1`, the inhibition was 1%. Compound `CC(=O)c1ccc2c(c1)C1C(Cl)C(Sc3ccccc3[N+](=O)[O-])CC1C(c1ccccc1[N+](=O)[O-])N2` (centres undefined) has an inhibition of 38.6%. `COCCNC(=O)c1c(N)n(CCC(C)C)c2nc3ccccc3nc12` showed an inhibition of -54.5%. For `Nc1c(C(=O)NCCCc2ccccc2)c2nc3ccccc3nc2n1Cc1cccs1`, the inhibition was -10.2%. Work on `CCCCCn1c(N)c(C(=O)NCc2cccs2)c2nc3ccccc3nc21` yielded an inhibition of 9.5%. With `COCCCn1c(N)c(C(=O)Nc2ccccc2)c2nc3ccccc3nc21` the inhibition was -4.1%. For `COc1ccc(OC)c(N2C(=O)NC(=O)/C(=C/c3ccc([N+](=O)[O-])s3)C2=O)c1`, the inhibition was 86.3% (active). With `CCC(C)NC(=O)c1c(N)n(CC2CCCO2)c2nc3ccccc3nc12` (centres undefined) the inhibition was 101% (active). `Cc1[nH]n(-c2ccccc2)c(=O)c1C(c1ccc([N+](=O)[O-])cc1)c1c(C)[nH]n(-c2ccccc2)c1=O` was tested, and the inhibition was 102% (active). `Cn1c(O)c(/C=C2\N=c3ccccc3=C2CCNC(=S)NC2CC2)c(=O)n(C)c1=O` was tested, and the inhibition was 58.6% (active). In the case of `Nc1c(C(=O)NC2CCCC2)c2nc3ccccc3nc2n1CC1CCCO1` (centres undefined), the inhibition is reported as 100% (active). In the case of `Cc1cc(/C=C2\C(=O)NC(=O)N(Cc3ccccc3)C2=O)c(C)n1-c1ccc(Cl)c(C(=O)O)c1`, the inhibition is reported as 102% (active). With `CC(=O)c1ccc2c(c1)C1C(Cl)C(Sc3ccccc3[N+](=O)[O-])CC1C(C(=O)O)N2` (centres undefined) the inhibition was 102% (active). `CCN(CC)c1ccc([N+](=O)[O-])c2cccnc12` showed an inhibition of 33.7%. In the case of `CCCCn1c(NC(=O)c2ccco2)c(C(=O)OCC)c2nc3ccccc3nc21`, the inhibition is reported as 62.6% (active). `CC(C)OCCCNC(=O)c1c(N)n(CC2CCCO2)c2nc3ccccc3nc12` (centres undefined) gave an inhibition of -76.6%. In the case of `CC(C)CCNC(=O)c1c(N)n(CC2CCCO2)c2nc3ccccc3nc12` (centres undefined), the inhibition is reported as -37.9%. `COc1ccc(Cn2c(N)c(C(=O)NCc3ccco3)c3nc4ccccc4nc32)cc1` showed an inhibition of -14.9%. `CCCNC(=O)c1c(N)n(CC2CCCO2)c2nc3ccccc3nc12` (centres undefined) showed an inhibition of -23.2%. `CCCCn1c(N)c(C(=O)OCC2CCCO2)c2nc3ccccc3nc21` (centres undefined) was tested, and the inhibition was 25.4%. Work on `COCCCn1c(N)c(C(=O)OCCOC)c2nc3ccccc3nc21` yielded an inhibition of 10.5%. With `CC(C)CCn1c(N)c(C(=O)NCc2cccs2)c2nc3ccccc3nc21` the inhibition was 4.2%. Compound `CC(C)CCNC(=O)c1c(N)n(Cc2ccc3c(c2)OCO3)c2nc3ccccc3nc12` has an inhibition of 18.5%. Compound `CN1CCN(c2ccc(S(C)(=O)=O)cc2[N+](=O)[O-])CC1` has an inhibition of -12.2%. In the case of `CN1CCC2(CC1)C(C#N)=C(N)NC(S)=C2C#N`, the inhibition is reported as 38.8%. `CC(C)CNC(=O)c1c(N)n(Cc2ccc3c(c2)OCO3)c2nc3ccccc3nc12` gave an inhibition of -19.8%. With `CN1C[C@H](CO)C=C2c3cccc4[nH]cc(c34)C[C@H]21` the inhibition was 10.8%. `CN1CCN(c2ccc3nccnc3c2)CC1` was tested, and the inhibition was 6.7%. `CN1CCc2nc3sc(C#N)c(N)c3c(-c3cccs3)c2C1` showed an inhibition of 29.8%. With `COCCCn1c(N)c(C(=O)NCCC(C)C)c2nc3ccccc3nc21` the inhibition was -40.9%. With `CCCCn1c(NS(=O)(=O)c2ccccc2)c(C(=O)OCC)c2nc3ccccc3nc21` the inhibition was 101% (active). `CCCCn1c(NS(=O)(=O)c2ccc(C)cc2)c(C(=O)OCC)c2nc3ccccc3nc21` gave an inhibition of 28.2%. `COc1cc(Cn2c(N)c(C(=O)NCc3ccco3)c3nc4ccccc4nc32)cc(OC)c1OC` was tested, and the inhibition was 50.8% (active). `COCCCn1c(N)c(C(=O)NCc2ccco2)c2nc3ccccc3nc21` was tested, and the inhibition was -8.5%. With `CCOCCCn1c(N)c(C(=O)Nc2sc3c(c2C(=O)OC)CCCC3)c2nc3ccccc3nc21` the inhibition was 47% (active). With `CCCCn1c(N)c(C(=O)NCc2cccs2)c2nc3ccccc3nc21` the inhibition was 51.4% (active). With `Cc1ccsc1C(=O)C1CCCN(Cc2ccc(-n3cccn3)cc2)C1` (centres undefined) the inhibition was -14.4%. In the case of `CCCNC(=O)c1c(N)n(Cc2ccc3c(c2)OCO3)c2nc3ccccc3nc12`, the inhibition is reported as 13.5%. With `CCCCNC(=O)c1c(N)n(CCCOC)c2nc3ccccc3nc12` the inhibition was 102% (active). `CC(C)[C@H]1C(=O)N2CCC[C@H]2[C@]2(O)O[C@](NC(=O)[C@@H]3C=C4c5cccc6[nH]cc(c56)C[C@H]4N(C)C3)(C(C)C)C(=O)N12` was tested, and the inhibition was 54.8% (active). Compound `c1ccc2c(NC3=NCCS3)cccc2c1` has an inhibition of 19.6%. In the case of `Cc1c(CC(=O)N2C[C@H]3C[C@@H](C2)c2cccc(=O)n2C3)c(=O)oc2c(C)c(O)ccc12`, the inhibition is reported as 54.2% (active). `CCC(C)NC(=O)c1c(N)n(Cc2ccc3c(c2)OCO3)c2nc3ccccc3nc12` (centres undefined) gave an inhibition of 11%. In the case of `O=C(c1cccn2c(=O)c3ccc(Cl)cc3nc12)N1CCC2(CC1)OCCO2`, the inhibition is reported as 20.5%. `COc1ccc(Cc2nccc3cc(OC)c(OC)cc23)cc1OC` was tested, and the inhibition was 37.6%. `COCCNC(=O)c1c(NC(=O)c2ccco2)n(Cc2ccccc2)c2nc3ccccc3nc12` gave an inhibition of -28.4%. For `CCOC(=O)c1c(NC(=O)c2c(N)n(CCCOC)c3nc4ccccc4nc23)sc2c1CCCC2`, the inhibition was 41.9%. For `CCC(C)NC(=O)c1c(N)n(CCCOC)c2nc3ccccc3nc12` (centres undefined), the inhibition was 74% (active).
